Structures are written as SMILES. Inconclusive results are not listed. A call without a number means that no potency is given here. Values without a mark were called inactive. Active and inactive are the calls of the source. Unless noted, calls come from the whole dose curve; as a rule, active = well fitted cell-killing curve with a large enough effect in the repeat runs; inconclusive = weak or mixed curves, or effect the other way; inactive = no such curve, though single readings can be large or run the other way.

Sequence of Progesterone receptor (Homo sapiens) (P06401 whole entry, looked up): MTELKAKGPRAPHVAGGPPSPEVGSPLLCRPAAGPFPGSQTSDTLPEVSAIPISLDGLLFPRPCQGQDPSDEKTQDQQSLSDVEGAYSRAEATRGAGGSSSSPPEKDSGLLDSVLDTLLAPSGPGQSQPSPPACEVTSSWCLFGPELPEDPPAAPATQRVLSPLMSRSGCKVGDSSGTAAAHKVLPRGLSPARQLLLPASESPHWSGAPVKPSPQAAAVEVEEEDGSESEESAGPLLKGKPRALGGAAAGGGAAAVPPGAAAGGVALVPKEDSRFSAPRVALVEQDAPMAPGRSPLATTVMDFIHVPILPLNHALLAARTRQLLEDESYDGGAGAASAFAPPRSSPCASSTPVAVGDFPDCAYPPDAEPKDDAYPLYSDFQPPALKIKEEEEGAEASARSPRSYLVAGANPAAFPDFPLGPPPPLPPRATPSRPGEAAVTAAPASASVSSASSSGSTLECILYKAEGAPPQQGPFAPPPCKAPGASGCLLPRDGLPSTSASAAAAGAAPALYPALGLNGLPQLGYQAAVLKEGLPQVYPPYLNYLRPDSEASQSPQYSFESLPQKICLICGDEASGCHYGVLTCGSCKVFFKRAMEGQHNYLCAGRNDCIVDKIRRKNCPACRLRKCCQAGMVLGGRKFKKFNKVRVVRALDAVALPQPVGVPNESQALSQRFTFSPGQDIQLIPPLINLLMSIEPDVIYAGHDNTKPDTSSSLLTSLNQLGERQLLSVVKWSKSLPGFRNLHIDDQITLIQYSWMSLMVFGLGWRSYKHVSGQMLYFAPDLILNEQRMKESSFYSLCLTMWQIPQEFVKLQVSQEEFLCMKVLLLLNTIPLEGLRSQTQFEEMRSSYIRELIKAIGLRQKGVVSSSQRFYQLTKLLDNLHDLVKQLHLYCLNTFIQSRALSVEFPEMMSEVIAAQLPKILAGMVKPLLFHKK

For one test, the target named is Progesterone receptor (Homo sapiens) (UniProt P06401). The test can be described thus: qHTS assay to identify small molecule agonists of the progesterone receptor (PR) signaling pathway (AID 1346784; calls by dose curve; note: nearly all actives have a fitted effect of over 30% in size). To be noted: PR-UAS-bla HEK293T, beta-lactamase FRET ratio, 16 h; series mostly up to 92.4 µM. An outline of the steps:
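Beta-lactamase reporter read-out: after 16 hr compound treatment at 37C and a further 2 hr at room temperature with LiveBLAzer B/G FRET substrate, fluorescence was measured in PR-UAS-bla HEK 293T cells grown in 2% charcoal-stripped serum.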
As to `CCOC(=O)c1c(N)sc2c1CCN(Cc1ccccc1)C2`, the Potency entry was “inactive”. In the case of `CC(=O)OCC(C)C`, the Potency result was “inactive”. In the case of `CC(CCc1ccc(O)cc1)NCCc1ccc(O)c(O)c1` (centres undefined), the Potency result is “inactive”. With `COc1cc(NCc2ccc3nc(N)nc(N)c3c2C)cc(OC)c1OC`, the Potency entry is “inactive”. The same measure, in the same setting: as for `CC[C@H]1OC(=O)[C@H](C)[C@@H](O[C@H]2C[C@@](C)(OC)[C@@H](O)[C@H](C)O2)[C@H](C)[C@@H](O[C@@H]2O[C@H](C)C[C@H](N(C)C)[C@H]2O)[C@](C)(O)C[C@@H](C)CN(C)[C@H](C)[C@@H](O)[C@]1(C)O`, the entry is “inactive”. Consider `O=c1[nH]c2cc(C(F)(F)F)c(N3CCOCC3)cc2n(CP(=O)(O)O)c1=O`, for which the Potency result is “inactive”. For `COc1ccc(N)c([N+](=O)[O-])c1`, the Potency entry is “inactive”. As for `CN1CCCN(C(c2ccccc2)c2ccc(Cl)cc2)CC1` (centres undefined), the Potency entry was “inactive”. Turning to `CC(CN(CCN(CC(C)OCCO)CC(C)OCCO)CC(C)OCCO)OCCO` (centres undefined), the Potency entry is “inactive”.

For the next test the target is unchanged. As to the kind of experiment: qHTS assay to identify small molecule antagonists of the progesterone receptor (PR) signaling pathway (AID 1346795; active = well fitted inhibition curve with a large enough effect in the signal ratio in the repeat runs, not every such curve was filed as active; the % refers to the signal ratio; note: potency is the fitted concentration of half-maximal effect). To be noted: PR-UAS-bla HEK293T, beta-lactamase FRET ratio, 16 h; series mostly up to 92.4 µM. Put shortly:
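Read-out is fluorescence from the LiveBLAzer B/G FRET substrate, cleaved by a UAS-controlled beta-lactamase in PR-UAS-bla HEK293T cells after 16 hr exposure to compound plus 1 nM promegestone (final), followed by 2 hr at room temperature.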
In the case of `CCN(CC)C(=O)/C(C#N)=C/c1cc(O)c(O)c([N+](=O)[O-])c1`, the Potency entry is “inactive”. As to `CCOC(=O)c1c(N)sc2c1CCN(Cc1ccccc1)C2`, the Potency result is “inactive”. For the molecule `CC[C@@H](CO)NCCN[C@@H](CC)CO`, the Potency entry was “inactive”. `CC(=O)OCC(C)C`: the Potency result was “inactive”. For `Cc1cn([C@H]2C[C@H](F)[C@@H](CO)O2)c(=O)[nH]c1=O`, the Potency result is “inactive”. On the same count and under the same terms, as for `O=S(=O)(O)CO`, the entry is “inactive”; as for `CC(CCc1ccc(O)cc1)NCCc1ccc(O)c(O)c1` (centres undefined), “inactive”. Same read-out and setting: the value for `COc1cc(NC(C)CCCN)c2ncccc2c1` (centres undefined) was “inactive”; that for `Cc1ccccc1S(N)(=O)=O` was “inactive”; that for `COc1cc(S(=O)(=O)Nc2ccccc2)c(OC)cc1N` was “inactive”. Turning to `COC1CCC=CO1` (centres undefined), the Potency result was “inactive”.

For the molecule `c1ccc2sc(SSc3nc4ccccc4s3)nc2c1`, the activity change, negative = inhibition is -9.57% [at 18.9 µM]. As for `NC(=O)c1ccccc1[N+](=O)[O-]`, the Potency entry was “inactive”. As for `CCCCCC`, the Potency result is “inactive”. On to `CC[C@H]1OC(=O)[C@H](C)[C@@H](O[C@H]2C[C@@](C)(OC)[C@@H](O)[C@H](C)O2)[C@H](C)[C@@H](O[C@@H]2O[C@H](C)C[C@H](N(C)C)[C@H]2O)[C@](C)(O)C[C@@H](C)CN(C)[C@H](C)[C@@H](O)[C@]1(C)O`, for which the Potency result was “inactive”. The same measure, in the same setting: the value for `CC(C)c1ccc(C(=O)N=C(N)N)cc1S(C)(=O)=O` was “inactive”. As to `COC(=O)C1=C(C)NC(C)=C(C(=O)OC(C)(C)CN(C)CCC(c2ccccc2)c2ccccc2)C1c1cccc([N+](=O)[O-])c1` (centres undefined), the Potency was 6.68 µM (active). The same measure, in the same setting: as for `Cc1ccc2c(c1[N+](=O)[O-])C(=O)c1ccccc1C2=O`, the entry is “inactive”. On to `O=c1[nH]c2cc(C(F)(F)F)c(N3CCOCC3)cc2n(CP(=O)(O)O)c1=O`, for which the Potency result is “inactive”. Take `Cc1ccc2c(c1)CCCN2`: the Potency entry is “inactive”. Turning to `COc1ccc(N)c([N+](=O)[O-])c1`, the Potency entry is “inactive”. Same read-out and setting: the value for `C1=CCC2CC=CC2C1` (centres undefined) was “inactive”; that for `CN1CCCN(C(c2ccccc2)c2ccc(Cl)cc2)CC1` (centres undefined) was 21.1 µM (active); that for `CC(CN(CCN(CC(C)OCCO)CC(C)OCCO)CC(C)OCCO)OCCO` (centres undefined) was “inactive”.

Test system in another test: not listed separately
The test can be described thus: qHTS assay to identify small molecule antagonists of the progesterone receptor (PR) signaling pathway - cell viability counter screen (AID 1346798).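 For activity change, negative = cytotoxicity: HEK293T PR-UAS-bla cells stimulated with the agonist R5020.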 Note: nearly all actives have a fitted effect of over 50% in size. Note: potency is the fitted concentration of half-maximal effect. The settings on record: PR-UAS-bla HEK293T viability, CellTiter-Glo luminescence, 16 h; series mostly up to 92.4 µM. An outline of the steps:
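HEK293T PR-UAS-bla, 2% charcoal-stripped FBS; 4 hr pre-plate; cpd + R5020, 16 h 37C; LiveBLAzer read first; then CellTiter-Glo 30 min RT, luminescence.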
As for `C[C@@H]1C[C@H]2[C@@H]3CCC4=CC(=O)C=C[C@]4(C)[C@@]3(F)[C@@H](O)C[C@]2(C)[C@@]1(O)C(=O)COP(=O)(O)O`, the Potency result was “inactive”. Take `O=C(O)CN1C(=O)c2cccc3cccc(c23)C1=O`: the Potency result is “inactive”. Regarding `CCOC(=O)c1c(N)sc2c1CCN(Cc1ccccc1)C2`, the Potency result was “inactive”. Still for that read-out and setting: as for `CC[C@@H](CO)NCCN[C@@H](CC)CO`, the entry is “inactive”. Consider `CCOC(=O)c1ccc(NC(=O)CN2CCCCC2)cc1`, for which the Potency result was “inactive”. Regarding `CC(=O)OCC(C)C`, the Potency entry is “inactive”. On the same count and under the same terms, as for `Cc1cn([C@H]2C[C@H](F)[C@@H](CO)O2)c(=O)[nH]c1=O`, the entry is “inactive”; as for `O=S(=O)(O)CO`, “inactive”; as for `CCCCCCCCCCCSCC(=O)O`, “inactive”. With `CC(C)C(O)C(C)(C)CO` (centres undefined), the Potency result was “inactive”.

Consider `Nc1nc(-c2ccc([N+](=O)[O-])cc2)cs1`, for which the Potency result is “inactive”. As to `CC(CCc1ccc(O)cc1)NCCc1ccc(O)c(O)c1` (centres undefined), the Potency result was “inactive”. Still for that read-out and setting: as for `COc1cc(NC(C)CCCN)c2ncccc2c1` (centres undefined), the entry is “inactive”; as for `CC(C)OC(=O)c1ccccc1C(=O)OC(C)C`, 61.1 µM (active). Turning to `COc1cc(S(=O)(=O)Nc2ccccc2)c(OC)cc1N`, the Potency result was “inactive”. As to `COC1CCC=CO1` (centres undefined), the Potency entry was “inactive”.

As for `O=C1NC(=O)c2cccc3cccc1c23`, the Potency entry was “inactive”.

In the case of `c1ccc2sc(SSc3nc4ccccc4s3)nc2c1`, the activity change, negative = cytotoxicity was -0.0474% [at 18.9 µM]. On to `NC(=O)c1ccccc1[N+](=O)[O-]`, for which the Potency result is “inactive”. Turning to `COc1cc(NCc2ccc3nc(N)nc(N)c3c2C)cc(OC)c1OC`, the Potency result was “inactive”. As to `O=C1OC(=O)c2c(Br)c(Br)c(Br)c(Br)c21`, the Potency entry was “inactive”. `CCCCCC`: the Potency result was “inactive”. Regarding `CC[C@H]1OC(=O)[C@H](C)[C@@H](O[C@H]2C[C@@](C)(OC)[C@@H](O)[C@H](C)O2)[C@H](C)[C@@H](O[C@@H]2O[C@H](C)C[C@H](N(C)C)[C@H]2O)[C@](C)(O)C[C@@H](C)CN(C)[C@H](C)[C@@H](O)[C@]1(C)O`, the Potency result is “inactive”.

Turning to `CC(C)c1ccc(C(=O)N=C(N)N)cc1S(C)(=O)=O`, the Potency entry is “inactive”.

In the case of `Cc1ccc2c(c1[N+](=O)[O-])C(=O)c1ccccc1C2=O`, the Potency result was “inactive”. Turning to `O=c1[nH]c2cc(C(F)(F)F)c(N3CCOCC3)cc2n(CP(=O)(O)O)c1=O`, the Potency entry is “inactive”. On the same count and under the same terms, the value for `Cc1ccc2c(c1)CCCN2` was “inactive”; that for `COc1ccc(N)c([N+](=O)[O-])c1` was “inactive”; that for `C1CCCCC1` was “inactive”. With `CN1CCCN(C(c2ccccc2)c2ccc(Cl)cc2)CC1` (centres undefined), the Potency was 15 µM (active). As for `CC(CN(CCN(CC(C)OCCO)CC(C)OCCO)CC(C)OCCO)OCCO` (centres undefined), the Potency result is “inactive”.

(Values after PubChem BioAssay (Tox21).)
